Among the data in PubChem BioAssay (NCI) are growth inhibition values, retold here.

The structures appear in SMILES notation. The panel holds about 79,000 compounds, 15% with a hit somewhere; the sample as a whole holds those more often. A number with no mark means an inactive call. Active and inactive are the calls of the source. Rule as the data show it: active = growth inhibition above about 70%; inactive = the rest. Where a SMILES comes first, the peptide text is derived from it. [ ]: non-standard residue; d: D form. The star is where a group is joined. NMeF = CN[C@@H](Cc1ccccc1)C(=O)O; NMeV = CN[C@H](C(=O)O)C(C)C; Boc = CC(C)(C)OC(=O)*; OBn = c1ccc(CO*)cc1

The nature of assay [1]: NCI Yeast Anticancer Drug Screen. Data for the rad50 strain (AID 155).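 Also: 0% = growth of vehicle-only cultures of the same strain.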 As to conditions: S. cerevisiae rad50 strain growth inhibition, active compounds read high; at 50.0 µM unless noted. The gist of the method:
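Inhibition values express reduced yeast growth in compound-treated cultures relative to vehicle-treated controls.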

A short description of assay [2]: NCI Yeast Anticancer Drug Screen. Data for the mec2-1 strain (AID 157). As to conditions: S. cerevisiae mec2-1 strain, active compounds read high; at 50.0 µM unless noted. In short, it runs like this: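 Each compound was tested on mec2-1 yeast, a strain altered in DNA damage repair or cell cycle control. Growth inhibition is reported relative to vehicle.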
The nature of assay [3]: NCI Yeast Anticancer Drug Screen. Data for the sgs1 mgt1 strain (AID 161).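 Also: 0% = growth of cultures given vehicle only.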 As to conditions: S. cerevisiae sgs1 mgt1 strain, active compounds read high; at 50.0 µM unless noted. In short, it runs like this: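 Inhibition of yeast growth, normalised to vehicle-treated controls, is reported for a strain bearing genetic alterations in DNA damage repair.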
Assay [4] can be described thus: NCI Yeast Anticancer Drug Screen. Data for the cln2 rad14 strain (AID 165).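 Also: 0% = growth equal to vehicle treated cultures.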 As to conditions: S. cerevisiae cln2 rad14 strain, active compounds read high; at 50.0 µM unless noted. In short, it runs like this:
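Test compounds were added to cln2 rad14 yeast cultures; inhibition of growth was then determined by comparison with vehicle treatment.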

Assay [5] is described as follows: NCI Yeast Anticancer Drug Screen. Data for the bub3 strain (AID 167). As to conditions: S. cerevisiae bub3 mutant strain, active compounds read high; at 50.0 µM unless noted. In short, it runs like this: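 Steps: expose the mutant yeast strain to compound; grow alongside vehicle-treated cultures; measure growth; express inhibition against the vehicle cultures.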
Assay [6] in a line: NCI Yeast Anticancer Drug Screen. Data for the mlh1 rad18 strain (AID 175). As to conditions: S. cerevisiae mlh1 rad18 strain growth inhibition, active compounds read high; at 50.0 µM unless noted. In short, it runs like this:
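Inhibition values reflect reduced growth of mutant yeast versus vehicle-treated controls following compound exposure; the mutations affect DNA damage repair.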

In the case of `CCOC(=O)/C(C#N)=C/c1ccccc1Cl`, the growth inhibition is 12.1% in assay [1]; -6.3% in assay [2]; -30.6% in assay [3]; 16.1% in assay [4]; -20.1% in assay [5]; 6.35% in assay [6].
Consider `COc1cc(CC2(C#N)c3ccccc3C=CN2C(=O)c2ccccc2)c(Oc2cc(CC3(C#N)c4ccccc4C=CN3C(=O)c3ccccc3)ccc2OC)cc1OC` (stereo unspecified), for which the growth inhibition is 4.65% in assay [1]; 8.85% in assay [2]; 15.3% in assay [3]; -5.6% in assay [4]; 3.85% in assay [5]; 32.9% in assay [6].
`COc1ccc(-c2oc(=O)c3ccccc3c2-c2ccccc2)cc1`: the growth inhibition is 7.25% in assay [1]; 4.65% in assay [2]; 5.35% in assay [3]; 9.4% in assay [4]; 2.6% in assay [5]; 6.4% in assay [6].
`OC(c1ccc(OCc2ccccc2)cc1)c1ccccn1` (stereo unspecified): the growth inhibition in assay [1] is -1.15%; in assay [2] it was -0.65%; in assay [3] it was -4.45%; in assay [4], -16.4%; in assay [5], -5.7%; in assay [6] it was -0.3%.
`CC(C)C(C=O)C(O)(C(F)(F)F)C(F)(F)F` (stereo unspecified): the growth inhibition was 2.3% in assay [1]; -2.8% in assay [2]; -30.6% in assay [3]; 13.3% in assay [4]; 22.3% in assay [5]; 0.5% in assay [6].
In the case of `O=c1[nH]n(Cc2ccccc2CCl)c2ccc([N+](=O)[O-])cc12`, the growth inhibition in assay [1] was 24.1%; in assay [2], 13.3%; in assay [3], -10.8%; in assay [4] it was 24%; in assay [5], 4.1%; in assay [6], 3.7%.
Turning to `CCOC(Nc1cc(Cl)cc(Cl)c1)C(=O)c1ccccc1` (stereo unspecified), the growth inhibition in assay [1] is -1.9%; in assay [2], -0.7%; in assay [3], -9.8%; in assay [4], -3.05%; in assay [5], 4.05%; in assay [6], -5.65%.
In the case of `N#Cc1c(N2CCCC2)nsc1Nc1ccc(F)cc1`, the growth inhibition is 2.6% in assay [1]; 2.85% in assay [2]; 0.8% in assay [3]; -16% in assay [4]; 4.4% in assay [5]; -9% in assay [6].
As to `COC(NC(=O)Nc1ccccc1C)(C(F)(F)F)C(F)(F)F`, the growth inhibition was -12.3% in assay [1]; -22.4% in assay [2]; -34.4% in assay [3]; 2.8% in assay [4]; -24.4% in assay [5]; -12.8% in assay [6].
In the case of `CC(C)[C@@H](C(=O)N1CCC[C@H]1C(=O)OCc1ccccc1)N(C)C(=O)[C@H](C(C)C)N(C)C(=O)[C@H](Cc1ccccc1)N(C)C(=O)[C@H](NC(=O)OC(C)(C)C)C(C)C` (Boc-[dV][NMeF][NMeV][NMeV]P-OBn), the growth inhibition in assay [1] is -41.9%; in assay [2], -42.1%; in assay [3] it was -38.2%; in assay [4], -38.1%; in assay [5], -42.6%; in assay [6] it was -36.3%.
Consider `CC/C(C)=N\NS(=O)(=O)c1ccc(NC(C)=O)cc1`, for which the growth inhibition in assay [1] was -5%; in assay [2], -14.3%; in assay [3], 18.1%; in assay [4], 20.8%; in assay [5], -33.5%; in assay [6], -0.7%.
For `N#CCc1cccc(Cl)c1Cl` (tested in a mixture with another compound), the growth inhibition in assay [1] was 6.8%; in assay [2], -15.3%; in assay [3] it was 3.55%; in assay [4], -22.4%; in assay [5], 14.4%; in assay [6] it was -7.55%.
In the case of `Cc1nc(N(C)C)oc(=O)c1CCc1ccccc1`, the growth inhibition in assay [1] was -5.8%; in assay [2] it was 3.8%; in assay [3], -0.9%; in assay [4], 0.2%; in assay [5], 6.9%; in assay [6] it was 8.9%.
For `Cc1ccc([N+](=O)[O-])cc1NC(=O)Sc1ccc(C(C)(C)C)cc1C`, the growth inhibition in assay [1] was 5.2%; in assay [2], 6.9%; in assay [3], 4.65%; in assay [4], -11.4%; in assay [5], 3.4%; in assay [6], 8.8%.
Turning to `O=C(NCCNC(=O)C(Br)(Br)Br)C(Br)(Br)Br`, the growth inhibition in assay [1] is 82.3% (active); in assay [2] it was 53.5%; in assay [3], 58%; in assay [4], 44.7%; in assay [5] it was 69.5%; in assay [6] it was 72.8% (active).
Consider `Cc1ccc(NC(=O)CC/C(CC(=O)C(C)(C)C)=N/NC(=O)c2cc3ccccc3cc2O)cc1C`, for which the growth inhibition in assay [1] was 27.9%; in assay [2], 21.1%; in assay [3], 0.35%; in assay [4], -0.35%; in assay [5] it was 28.4%; in assay [6] it was 14.8%.
As to `Cc1cc(N)ccc1-c1cc(C)c(N)c(C)c1C`, the growth inhibition in assay [1] was -39.4%; in assay [2] it was -21.9%; in assay [3], -7.8%; in assay [4] it was 13.2%; in assay [5], -18.7%; in assay [6], -15.1%.
Consider `CCOC(=O)c1cc(C(O)C(O)C(O)CO)oc1C` (stereo unspecified), for which the growth inhibition in assay [1] is 14.6%; in assay [2], 2.1%; in assay [3] it was -6.45%; in assay [4] it was -13.1%; in assay [5], 21.9%; in assay [6] it was 18.1%.
Regarding `C/C(=N/NC(N)=S)c1ccc([N+](=O)[O-])cc1`, the growth inhibition in assay [1] is 75.7% (active); in assay [2] it was -8.8%; in assay [3] it was -8.6%; in assay [4] it was -64.7%; in assay [5], -12.4%; in assay [6], -2.3%.
Turning to `COC1CN(C(C)(C)C)C1`, the growth inhibition in assay [1] is 2.65%; in assay [2] it was 6.15%; in assay [3], -1.2%; in assay [4], 2.65%; in assay [5] it was 6.6%; in assay [6], 0.95%.
As for `CCCCCCCCCCCCCC(=O)OCCC(C)C`, the growth inhibition is -5.85% in assay [1]; 0.25% in assay [2]; 7.25% in assay [3]; -18.9% in assay [4]; 3.4% in assay [5]; -7.3% in assay [6].
